Structures are written as SMILES. Out of some 310,000 compounds screened, about 3,600 (1.2%) were called active. This is one part of a sample in which actives are shown more often than they occur.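 How the source made its calls: active means ratio plate-corrected score three or more library SD toward inhibition, starting fluorescence score within five deviations; inactive means the rest.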

The target in this assay is Anoctamin-1 (Mus musculus) (UniProt Q8BHY3). The assay is described as follows: TMEM16A chloride channel inhibitors, primary screen, cell-based, HTS (AID 588511).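 On normalized B-score (activity score, 25-100; higher = stronger inhibition): score derived from kinetic fluorescence span divided by baseline fluorescence per well.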 The following applies: HEK293 TMEM16A/YFP iodide influx fluorescence, ionomycin; at 10 µM.
Chain of Anoctamin-1 (Mus musculus) (Q8BHY3 whole entry, looked up): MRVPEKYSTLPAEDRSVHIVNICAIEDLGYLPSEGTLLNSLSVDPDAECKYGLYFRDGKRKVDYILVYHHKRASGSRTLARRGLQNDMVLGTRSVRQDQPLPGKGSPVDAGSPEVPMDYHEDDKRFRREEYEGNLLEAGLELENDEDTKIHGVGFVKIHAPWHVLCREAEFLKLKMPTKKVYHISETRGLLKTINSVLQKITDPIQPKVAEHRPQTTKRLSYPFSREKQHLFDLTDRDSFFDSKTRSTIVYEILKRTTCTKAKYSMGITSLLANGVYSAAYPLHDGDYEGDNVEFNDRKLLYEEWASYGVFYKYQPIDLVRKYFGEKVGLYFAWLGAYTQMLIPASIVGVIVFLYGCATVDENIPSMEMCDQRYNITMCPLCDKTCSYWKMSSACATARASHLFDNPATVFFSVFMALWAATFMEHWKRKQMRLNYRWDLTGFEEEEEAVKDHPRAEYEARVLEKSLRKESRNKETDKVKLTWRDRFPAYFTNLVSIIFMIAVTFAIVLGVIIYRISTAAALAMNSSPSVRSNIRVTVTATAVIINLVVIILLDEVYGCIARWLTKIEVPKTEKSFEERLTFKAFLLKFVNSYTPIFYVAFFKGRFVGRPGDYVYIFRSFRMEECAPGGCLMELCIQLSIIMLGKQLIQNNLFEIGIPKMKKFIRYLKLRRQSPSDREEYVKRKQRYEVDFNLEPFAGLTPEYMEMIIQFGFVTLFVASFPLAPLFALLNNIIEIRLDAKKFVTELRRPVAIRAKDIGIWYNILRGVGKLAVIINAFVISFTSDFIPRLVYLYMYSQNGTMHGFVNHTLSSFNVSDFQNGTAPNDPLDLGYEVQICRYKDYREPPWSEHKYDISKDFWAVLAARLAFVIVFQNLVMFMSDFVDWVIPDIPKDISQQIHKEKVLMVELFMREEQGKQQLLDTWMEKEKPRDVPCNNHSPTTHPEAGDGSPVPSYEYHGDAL
Turning to `S=C(NN=C1CCN(Cc2ccccc2)CC1)NC1CCCCC1`, the normalized B-score (activity score, 25-100; higher = stronger inhibition) entry is “inactive”. Consider `O=C(Nc1cccc(-c2cscn2)c1)C1CCN(Cc2ccsc2)CC1`, for which the normalized B-score (activity score, 25-100; higher = stronger inhibition) result was “inactive”. As for `CCC1(C)Cc2c(sc3[nH]c(=S)n(Cc4ccccc4)c(=O)c23)CO1` (centres undefined), the normalized B-score (activity score, 25-100; higher = stronger inhibition) result is “inactive”.

In the case of `COC(=O)CNS(=O)(=O)c1ccc(OC)cc1`, the normalized B-score (activity score, 25-100; higher = stronger inhibition) result was “inactive”. Turning to `COc1cccc(-n2c(=O)c3c(C)c(C(=O)N(C)C)sc3n(CC(=O)NCCc3ccc(OC)c(OC)c3)c2=O)c1`, the normalized B-score (activity score, 25-100; higher = stronger inhibition) entry is “inactive”.

As to `COc1ccc(NCc2nnc(SCc3ccccc3)n2-c2ccc(OC)cc2)cc1`, the normalized B-score (activity score, 25-100; higher = stronger inhibition) result is “inactive”. For the molecule `CC1=C(C(=O)NC2CC(C)(C)Cc3c2cnn3-c2ccc(C)cc2)OCCO1` (centres undefined), the normalized B-score (activity score, 25-100; higher = stronger inhibition) result was “inactive”.

Turning to `CC1Cc2ccccc2N1S(=O)(=O)c1ccc(Cl)nc1` (centres undefined), the normalized B-score (activity score, 25-100; higher = stronger inhibition) entry was “inactive”. For the molecule `COc1ccc(NC(=O)CN(C)CC(=O)Nc2cccc(C(F)(F)F)c2)cc1`, the normalized B-score (activity score, 25-100; higher = stronger inhibition) entry was “inactive”. The value for `Cc1oc2nc(SCC(=O)Nc3ccc(S(N)(=O)=O)cc3)nc(NC(=O)c3ccccc3)c2c1C` was “inactive”; that for `COc1cccc(/C=C/C(=O)Nc2ccc3c(c2)OCCO3)c1` was “inactive”; that for `Cc1cccc(C)c1N1C(=O)CN(Cc2ccccc2)C1=S` was “inactive”. Turning to `C=CCOc1ccc(/C=C/C(=O)OC(C)C(=O)Nc2ccc(NC(C)=O)cc2)cc1` (centres undefined), the normalized B-score (activity score, 25-100; higher = stronger inhibition) result was “inactive”. For `CC(C)(C)C1CCC(C(=O)Nc2cccnc2)CC1` (centres undefined), the normalized B-score (activity score, 25-100; higher = stronger inhibition) entry is “inactive”.

With `O=C(NCc1ccc(F)cc1)C(c1ccccc1)N(C(=O)c1csnn1)C1CC1` (centres undefined), the normalized B-score (activity score, 25-100; higher = stronger inhibition) result was “inactive”. As for `CC1(C)CC(=O)C=C(N2CCCC2)C1`, the normalized B-score (activity score, 25-100; higher = stronger inhibition) result is “inactive”. `O=C1c2ccccc2C(Nc2ccc3c(c2)OCCO3)N1Cc1ccco1` (centres undefined): the normalized B-score (activity score, 25-100; higher = stronger inhibition) was 100 (active). With `COc1cccc(NC(=O)c2ccc(S(=O)(=O)N(C)C)cc2)c1`, the normalized B-score (activity score, 25-100; higher = stronger inhibition) result is “inactive”. As to `Fc1cc(F)c2nc(Nc3nc4c(F)cccc4s3)sc2c1`, the normalized B-score (activity score, 25-100; higher = stronger inhibition) is 100 (active).

Turning to `COc1cc(CNCc2ccc(OC)c3ccccc23)cc(OC)c1OC`, the normalized B-score (activity score, 25-100; higher = stronger inhibition) result was “inactive”. Regarding `Cc1cccc(C(=O)Nc2ccc(Oc3cnccn3)cc2)c1`, the normalized B-score (activity score, 25-100; higher = stronger inhibition) result is “inactive”. For the molecule `CCOC(=O)c1cc(NC(=O)c2ccc(Cl)cc2)c(=O)oc1-c1ccccc1`, the normalized B-score (activity score, 25-100; higher = stronger inhibition) result was “inactive”. Consider `CC1CCN(S(=O)(=O)c2ccc3ncn(CC(=O)N(C)C4CCCCC4)c(=O)c3c2)CC1`, for which the normalized B-score (activity score, 25-100; higher = stronger inhibition) result was “inactive”. The value for `COc1ccc(N2CCN(C(=O)CNC(=O)c3ccc(Br)o3)CC2)cc1` was “inactive”; that for `CC1=NN(c2cccc(Cl)c2)C(=O)C12CC(C)=C(C)CS2` (centres undefined) was 100 (active). Turning to `Cc1ccc2c(c1)N(CC(=O)NCCCN1CCCCC1)C(=O)c1cccnc1O2`, the normalized B-score (activity score, 25-100; higher = stronger inhibition) entry was “inactive”. For the molecule `NC(=O)c1oc2ccccc2c1NC(=O)Cc1ccccc1`, the normalized B-score (activity score, 25-100; higher = stronger inhibition) entry was “inactive”. In the case of `COC(C[C@@H](O)C[C@@H](O)[C@H](C)OCc1ccccc1)OC`, the normalized B-score (activity score, 25-100; higher = stronger inhibition) result was “inactive”. In the case of `COc1ccc(CCNC(=O)C2CCCN2C(=O)Nc2ccccc2)cc1OC` (centres undefined), the normalized B-score (activity score, 25-100; higher = stronger inhibition) result was “inactive”. Turning to `CC(=O)N(c1ccc2oc(=O)sc2c1)S(=O)(=O)c1ccc(C)cc1`, the normalized B-score (activity score, 25-100; higher = stronger inhibition) entry is “inactive”. With `Cc1ccc(C(=O)N/C(=C\c2cn(C)c3ccccc23)C(=O)N2CCN(C)CC2)cc1`, the normalized B-score (activity score, 25-100; higher = stronger inhibition) result was “inactive”. For the molecule `COCCNS(=O)(=O)c1cc(Br)ccc1OC`, the normalized B-score (activity score, 25-100; higher = stronger inhibition) result was “inactive”. The value for `Cc1ccc(NC(=O)C2CC(=O)N(c3ccc4c(c3)OCCO4)C2)cc1S(=O)(=O)N1CCCCCC1` (centres undefined) was 25 (active); that for `O=C(CSCc1ccc(Cl)cc1)N1CCCCC1` was “inactive”. Turning to `CCOc1ccc(CN2CCN(Cc3c[nH]c4ccccc34)CC2)cc1`, the normalized B-score (activity score, 25-100; higher = stronger inhibition) entry is “inactive”. Consider `Cc1cc(C(=O)NC2CCCc3c2cnn3-c2cccc(C)c2C)c(C)o1` (centres undefined), for which the normalized B-score (activity score, 25-100; higher = stronger inhibition) entry was “inactive”.

With `COc1ccccc1CNS(=O)(=O)c1ccc2c(c1)NC(=O)CS2`, the normalized B-score (activity score, 25-100; higher = stronger inhibition) entry is “inactive”. In the case of `O=C(NCc1ccc2c(c1)OCO2)c1cc(F)c(F)cc1Cl`, the normalized B-score (activity score, 25-100; higher = stronger inhibition) entry is “inactive”. Consider `CCCCNC(=O)c1ccccc1NC(=O)c1ccccc1N(C)S(C)(=O)=O`, for which the normalized B-score (activity score, 25-100; higher = stronger inhibition) entry is “inactive”. With `Nc1nnc2c(C(F)(F)F)nc3ccccc3n12`, the normalized B-score (activity score, 25-100; higher = stronger inhibition) entry was “inactive”. `CC(=O)c1cc(CN2CCC(C(=O)Nc3cccc(-c4cscn4)c3)CC2)cs1`: the normalized B-score (activity score, 25-100; higher = stronger inhibition) is 25 (active). Take `O=C(C1CC1)N1CCN=C1SCc1ccc(Cl)cc1`: the normalized B-score (activity score, 25-100; higher = stronger inhibition) entry was “inactive”. With `S=c1[nH]nc(NCCc2ccccc2)s1`, the normalized B-score (activity score, 25-100; higher = stronger inhibition) result was “inactive”.

As for `CSCCC(NS(=O)(=O)c1ccc(C)cc1)C(=O)N1CCCC1` (centres undefined), the normalized B-score (activity score, 25-100; higher = stronger inhibition) result was “inactive”. Turning to `CCOC(=O)C1=C(c2ccc(OC)cc2)C(=O)c2ccccc2C1=O`, the normalized B-score (activity score, 25-100; higher = stronger inhibition) result is “inactive”. Turning to `Cc1ccc([C@@H]2CC=C(C(=O)O)[C@H](c3cccc(Cl)c3)N2S(=O)(=O)c2ccc(C)cc2)cc1`, the normalized B-score (activity score, 25-100; higher = stronger inhibition) result is “inactive”. Regarding `CCCCn1c(SCc2ncc(-c3ccccc3)o2)nc2cc(S(N)(=O)=O)ccc21`, the normalized B-score (activity score, 25-100; higher = stronger inhibition) is 25 (active). `CCOC(=O)N1CCN(C(=O)c2ccc3c(c2)N(Cc2ccc(C)cc2)CCS3)CC1`: the normalized B-score (activity score, 25-100; higher = stronger inhibition) is 25 (active). As for `COc1cc(OC)c(S(=O)(=O)Nc2ccccc2C(=O)O)cc1S(=O)(=O)Nc1ccccc1C(=O)O`, the normalized B-score (activity score, 25-100; higher = stronger inhibition) result is “inactive”. Consider `COc1ccccc1NC(=O)CCCc1c[nH]c2ccccc12`, for which the normalized B-score (activity score, 25-100; higher = stronger inhibition) entry is “inactive”. Take `CC1CCN(C(=O)CN(c2ccc(Oc3ccccc3)cc2)S(C)(=O)=O)CC1`: the normalized B-score (activity score, 25-100; higher = stronger inhibition) entry was “inactive”. Regarding `Clc1ccc(-c2nnc(SCc3nc4ccccc4s3)o2)cc1`, the normalized B-score (activity score, 25-100; higher = stronger inhibition) result is “inactive”. For `O=C(OCC1O[C@@H](OC(=O)c2cc(O)c(O)c(O)c2)[C@@H](OC(=O)c2cc(O)c(O)c(O)c2)[C@@H](OC(=O)c2cc(O)c(O)c(O)c2)[C@@H]1OC(=O)c1cc(O)c(O)c(O)c1)c1cc(O)c(O)c(O)c1` (some centres undefined), the normalized B-score (activity score, 25-100; higher = stronger inhibition) entry is “inactive”. On to `COc1ccc(CNc2nnnn2C)cc1`, for which the normalized B-score (activity score, 25-100; higher = stronger inhibition) was 25 (active).

With `CCOn1c(=O)c(=O)n(O)c2ccccc21`, the normalized B-score (activity score, 25-100; higher = stronger inhibition) result is “inactive”. The value for `CN(c1cccc(NC(=O)c2ccc(CN3CCc4ccccc4C3)cc2)c1)S(C)(=O)=O` was 25 (active). `Cc1ccccc1OCC(=O)NNC(=O)c1cc(S(=O)(=O)N(C)C)ccc1N1CCCC1`: the normalized B-score (activity score, 25-100; higher = stronger inhibition) result was “inactive”.

As for `Cc1[nH]n(-c2cccc(Cl)c2)c(=O)c1-c1ccc(Cl)cc1`, the normalized B-score (activity score, 25-100; higher = stronger inhibition) is 25 (active). On to `S=C(NCCc1ccccc1)Nc1ccccc1`, for which the normalized B-score (activity score, 25-100; higher = stronger inhibition) result is “inactive”. In the case of `CC1CCN(C(=O)c2ccc(CSc3ccc(Cl)cc3)cc2)CC1`, the normalized B-score (activity score, 25-100; higher = stronger inhibition) was 25 (active).

Turning to `CCn1nccc1C(=O)Nc1ccc(Cl)c(Cl)c1`, the normalized B-score (activity score, 25-100; higher = stronger inhibition) entry was “inactive”.

Consider `Cc1c(C(=O)Nc2ccccn2)oc2ccc(Br)cc12`, for which the normalized B-score (activity score, 25-100; higher = stronger inhibition) entry is “inactive”. With `CN(C)S(=O)(=O)c1ccc(Oc2ccc(S(=O)(=O)N(C)C)cc2)cc1`, the normalized B-score (activity score, 25-100; higher = stronger inhibition) result is “inactive”.

Regarding `Cn1nccc1C(=O)NC1CCCc2c1cnn2-c1ccccc1F` (centres undefined), the normalized B-score (activity score, 25-100; higher = stronger inhibition) entry is “inactive”. The value for `O=C(Nc1nc(-c2ccc3c(c2)OCO3)cs1)c1ccncc1` was 100 (active); that for `CC(NC(=O)c1ccco1)C(=O)Nc1nc(-c2ccccn2)cs1` (centres undefined) was 100 (active); that for `COC(=O)c1ccccc1NS(=O)(=O)c1ccc2[nH]c(=O)[nH]c2c1` was “inactive”. In the case of `CC(Oc1ccc2ccccc2c1)C(=O)NNC(=S)NC(=O)c1ccco1` (centres undefined), the normalized B-score (activity score, 25-100; higher = stronger inhibition) was 100 (active). The value for `Cc1cc(C)cc(NS(=O)(=O)c2ccc(Oc3ncc(C(F)(F)F)cc3Cl)cc2)c1` was 25 (active).

Values taken from PubChem BioAssay AID588511 (Johns Hopkins Ion Channel Center, 2011).
